Values joined by “and” are separate entries in the source; they are usually repeats but may differ in a detail not shown here. Equal values may be shown once. Where a name gives a salt, the structure may show the parent alone. ± gives the standard deviation of the averaged measurements.
test system: Molm13; experiment: cell viability relative to DMSO control (bortezomib = 0%); higher = less growth inhibition; conditions: 10 nM; 72 h
Summary of the method: (§1)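 Using 384-well plates, a set of 679 approved and investigational compounds was tested once at 10 nM against acute myeloid leukemia cells (1000 cells per well in 50 µL) over 72 h, with the whole screen done in duplicate. Viability readout relied on CellTiter-Glo luminescence measured on an EnVision reader. For each plate, linear regression mapped values between positive-control-treated cells at 0% and DMSO-treated cells at 100%.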

Row | SMILES | cell viability
1 | COc1cc(N2CCC(N)CC2)ccc1Nc1ncc(Cl)c(-c2c[nH]c3ccccc23)n1 | 86 ± 2.5%
2 | Cc1c(NC(=O)OC[C@@H]2COCCN2)cn2ncnc(Nc3ccc4c(cnn4Cc4cccc(F)c4)c3)c12 | 105 ± 8%
3 | O=C1NC(=O)C(c2ccccc2[N+](=O)[O-])=C1Nc1ccc(O)c(Cl)c1 | 110 ± 9.4%
4 | COc1cc(C(=O)N2CCC(N3CCN(C)CC3)CC2)ccc1Nc1ncc2c(n1)N(C)c1ccccc1C(=O)N2C | 97.52 ± 0.43%
5 | O=c1cc(N2CCOCC2)oc2c(-c3ccccc3)cccc12 | 107 ± 28%
6 | CNC(=O)c1ccc(C)c(-n2c(C)cc(OCc3ccc(F)cc3F)c(Br)c2=O)c1 | 97.9 ± 3.1%
7 | Cc1ccc2c(Nc3ccc(Cl)cc3)nccc2c1Nc1ncccc1-c1ncnc2nc[nH]c12 [B-Raf inhibitor 1] | 98.9 ± 11%
8 | CN1C(=O)C(c2c[nH]c3ccccc23)=C(c2c[nH]c3ccccc23)C1=O [Bisindolylmaleimide V] | 124 ± 11%
9 | COc1cc2ncnc(Nc3cccc(Br)c3)c2cc1OC | 93.4% and 102%
10 | O=S(=O)(c1cccc2cnccc12)N1CCCNCC1 [HA-1077 (hydrochloride)] | 105 ± 14%
11 | COc1cc(OC)c(/C=C/S(=O)(=O)Cc2ccc(OC)c(NCC(=O)O)c2)c(OC)c1 | 99.3 ± 23%
12 | COc1cc2ccc(=O)oc2cc1O [Scopoletin] | 102.2 ± 0.33%
13 | CC(CCc1ccccn1)(CCc1ccccn1)C(=O)c1ccccc1 | 112 ± 14%
14 | O=c1ncn2nc(Sc3ccc(F)cc3F)ccc2c1-c1c(Cl)cccc1Cl | 89.6 ± 1.7%
15 | Cc1cc(Nc2nc(N[C@@H](C)c3ccc(F)cc3)c(C#N)cc2F)n[nH]1 | 123 ± 7.3%
16 | O=C(c1cccc(Cl)c1F)N1CCN(Cc2cccc(Nc3nccs3)n2)CC1 | 95.9 ± 11%
17 | CS(=O)(=O)c1ccc(-c2nc(-c3ccc(F)cc3)c(-c3ccncc3)[nH]2)cc1 | 108 ± 14%
18 | CCc1cnn2c(NCc3ccc[n+]([O-])c3)cc(N3CCCC[C@H]3CCO)nc12 | 93.2 ± 28%
19 | CNC(=O)c1cc(Oc2ccc(NC(=O)Nc3ccc(Cl)c(C(F)(F)F)c3)c(F)c2)ccn1 [Regorafenib (BAY 73-4506)] | 101 ± 7.3%
20 | N#C/C(=C\c1ccc(O)c(O)c1)C(=O)NCc1ccccc1 | 96.4 ± 11%
21 | COc1cc(OC)c(C=C2C(=O)Nc3ccccc32)c(OC)c1 | 104 ± 6.9%
22 | CCOc1ccn(-c2ccc(F)cc2)c(=O)c1C(=O)Nc1ccc(Oc2ccnc(N)c2Cl)c(F)c1 | 102.7 ± 0.96%
23 | CN(C)C[C@@H]1CCn2cc(c3ccccc32)C2=C(C(=O)NC2=O)c2cn(c3ccccc23)CCO1 [Ruboxistaurin hydrochloride] | 90 ± 7.3%
24 | CCCCCCCCCCCCC/C=C/[C@H](O)[C@@H](N)CO [L-threo-Sphingosine C-18] | 94 ± 9.1%
25 | C=CC(=O)Nc1cc(Nc2nccc(-c3cn(C)c4ccccc34)n2)c(OC)cc1N(C)CCN(C)C [AZD-9291 mesylate] | 102 ± 5.5%
26 | Nc1nc(O)c2ncn(CCC(CO)CO)c2n1 [Penciclovir] | 111 ± 8%
27 | CC(C)(C)[Si](C)(C)Oc1ccc2oc(=O)c3c(c2c1)CCCN3 | 108 ± 12%

test system: Mv4-11; experiment: as above; conditions: 10 nM; 72 h
Summary of the method: as §1

Row | SMILES | cell viability
28 | O=S(=O)(NCCNC/C=C/c1ccc(Br)cc1)c1cccc2cnccc12 [H-89 (hydrochloride)] | 109 ± 5.8%
29 | NC(=O)c1ccccc1Nc1ccnc(Nc2cccc(O)c2)n1 | 89.2 ± 14%
30 | C[C@@H]1COCCN1c1cc(C2([S@](C)(=N)=O)CC2)nc(-c2cc[nH]c3nccc2-3)n1 | 115 ± 3.4%
31 | CC(C)=CCc1cc2c(cc1O)oc(=O)c1c3ccc(O)cc3oc21 [Psoralidin] | 124 ± 22%
32 | Nc1[nH]nc2nnc(-c3c(-c4ccccc4)nn4ccccc34)cc12 | 109 ± 11%
33 | Cn1cnc(N)c2ncnc1-2 [3-Methyladenine (3-MA)] | 77.5 ± 24%
34 | COc1cc(N2CCC(N3CCN(C)CC3)CC2)ccc1Nc1ncnc(Nc2ccccc2S(=O)(=O)C(C)C)n1 | 98.6 ± 15%
35 | CC(C)=CCC[C@](C)(O[C@@H]1O[C@H](CO)[C@@H](O)[C@H](O)[C@H]1O)[C@H]1CC[C@]2(C)[C@@H]1[C@H](O)C[C@@H]1[C@@]3(C)CC[C@H](O)C(C)(C)[C@@H]3[C@@H](O[C@@H]3O[C@H](CO)[C@@H](O)[C@H](O)[C@H]3O[C@@H]3OC[C@@H](O)[C@H](O)[C@H]3O)C[C@]12C [Notoginsenoside R1] | 105 ± 7.3%
36 | Cc1cnc(-c2cnc(NCCNc3ccc(C#N)cn3)nc2-c2ccc(Cl)cc2Cl)[nH]1 | 105% and 110%
37 | C#Cc1cccc(Nc2ncnc3cc4c(cc23)OCCOCCOCCO4)c1 [Icotinib Hydrochloride] | 105 ± 9.2%
38 | CCOC(=O)c1c2c3c(cccc3[nH]c1=O)C(=O)c1ccccc1-2 | 103 ± 19%
39 | O.O.O.O.O=C([O-])CC(O)(CC(=O)[O-])C(=O)[O-].[Li+].[Li+].[Li+] [Lithium citrate tribasic tetrahydrate] | 114 ± 1.7%
40 | COc1cc(N2CCC(N)CC2)ccc1Nc1ncc(Cl)c(-c2c[nH]c3ccccc23)n1 | 93.3 ± 5.9%
41 | Cc1c(NC(=O)OC[C@@H]2COCCN2)cn2ncnc(Nc3ccc4c(cnn4Cc4cccc(F)c4)c3)c12 | 112 ± 11%
42 | O=C1NC(=O)C(c2ccccc2[N+](=O)[O-])=C1Nc1ccc(O)c(Cl)c1 | 120 ± 9.7%
43 | COc1cc(C(=O)N2CCC(N3CCN(C)CC3)CC2)ccc1Nc1ncc2c(n1)N(C)c1ccccc1C(=O)N2C | 104 ± 5.1%
44 | O=c1cc(N2CCOCC2)oc2c(-c3ccccc3)cccc12 | 104 ± 16%
45 | CNC(=O)c1ccc(C)c(-n2c(C)cc(OCc3ccc(F)cc3F)c(Br)c2=O)c1 | 110 ± 1.8%
46 | Cc1ccc2c(Nc3ccc(Cl)cc3)nccc2c1Nc1ncccc1-c1ncnc2nc[nH]c12 [B-Raf inhibitor 1] | 107.5 ± 0.62%
47 | CN1C(=O)C(c2c[nH]c3ccccc23)=C(c2c[nH]c3ccccc23)C1=O [Bisindolylmaleimide V] | 113 ± 9.1%

Row | SMILES | cell viability
48 | COc1cc2ncnc(Nc3cccc(Br)c3)c2cc1OC | 99.1% and 113%
49 | O=S(=O)(c1cccc2cnccc12)N1CCCNCC1 [HA-1077 (hydrochloride)] | 112 ± 3.5%
50 | COc1cc(OC)c(/C=C/S(=O)(=O)Cc2ccc(OC)c(NCC(=O)O)c2)c(OC)c1 | 124 ± 8.1%
51 | COc1cc2ccc(=O)oc2cc1O [Scopoletin] | 109.9 ± 0.78%
52 | CC(CCc1ccccn1)(CCc1ccccn1)C(=O)c1ccccc1 | 109 ± 12%
53 | O=c1ncn2nc(Sc3ccc(F)cc3F)ccc2c1-c1c(Cl)cccc1Cl | 108 ± 6.4%
54 | Cc1cc(Nc2nc(N[C@@H](C)c3ccc(F)cc3)c(C#N)cc2F)n[nH]1 | 99.4 ± 3.3%
55 | O=C(c1cccc(Cl)c1F)N1CCN(Cc2cccc(Nc3nccs3)n2)CC1 | 115 ± 9.6%
56 | CS(=O)(=O)c1ccc(-c2nc(-c3ccc(F)cc3)c(-c3ccncc3)[nH]2)cc1 | 100.3 ± 0.91%
57 | CCc1cnn2c(NCc3ccc[n+]([O-])c3)cc(N3CCCC[C@H]3CCO)nc12 | 86.6 ± 15%
58 | CNC(=O)c1cc(Oc2ccc(NC(=O)Nc3ccc(Cl)c(C(F)(F)F)c3)c(F)c2)ccn1 [Regorafenib (BAY 73-4506)] | 110.3 ± 0.69%
59 | N#C/C(=C\c1ccc(O)c(O)c1)C(=O)NCc1ccccc1 | 100.7 ± 0.73%
60 | COc1cc(OC)c(C=C2C(=O)Nc3ccccc32)c(OC)c1 | 100 ± 12%
61 | CCOc1ccn(-c2ccc(F)cc2)c(=O)c1C(=O)Nc1ccc(Oc2ccnc(N)c2Cl)c(F)c1 | 114 ± 7%
62 | CN(C)C[C@@H]1CCn2cc(c3ccccc32)C2=C(C(=O)NC2=O)c2cn(c3ccccc23)CCO1 [Ruboxistaurin hydrochloride] | 101 ± 10%
63 | CCCCCCCCCCCCC/C=C/[C@H](O)[C@@H](N)CO [L-threo-Sphingosine C-18] | 113 ± 2.5%
64 | C=CC(=O)Nc1cc(Nc2nccc(-c3cn(C)c4ccccc34)n2)c(OC)cc1N(C)CCN(C)C [AZD-9291 mesylate] | 94.8 ± 6.1%
65 | Nc1nc(O)c2ncn(CCC(CO)CO)c2n1 [Penciclovir] | 104 ± 2.1%
66 | CC(C)(C)[Si](C)(C)Oc1ccc2oc(=O)c3c(c2c1)CCCN3 | 108 ± 14%
